We go through nine compounds from PubChem BioAssay (NCI).

Molecules are shown by their SMILES. Compounds without any hit were thinned out: in the full panel of roughly 83,000, 20% have a hit.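 Each cell line was grown in a 96-well plate and treated with one concentration of compound for 48 hours. Values below 10 were considered active.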 Values without a mark were called inactive. Calls of active or inactive are those of the source.

Some test systems named below: SR leukemia; RPMI-8226 leukemia; OVCAR-8 ovarian; OVCAR-5 ovarian; OVCAR-4 ovarian; SK-OV-3 ovarian; IGROV1 ovarian; OVCAR-3 ovarian; HS 578T breast; NCI/ADR-RES ovarian; T-47D breast; BT-549 breast; MDA-MB-435 melanoma; SW-620 colon; MCF7 breast; HCT-116 colon; HCC-2998 colon; KM12 colon.
Holding throughout (test): NCI-60 one-dose screen, 48 h (100 = growth as untreated, 0 = no growth, -100 = all killed)
Holding throughout (conditions): 10 µM unless noted

As for `CCOC(=O)c1cc(C#N)n2ccc3ccccc3c12`, the growth in the assay with SR leukemia was 115%; in the assay on RPMI-8226 leukemia it was 111%; with OVCAR-8 ovarian, 100%; in the assay on OVCAR-5 ovarian it was 94.2%; with OVCAR-4 ovarian it was 95.3%; with SK-OV-3 ovarian, 36.5%. Moreover, the growth is 99.7% in the assay on IGROV1 ovarian; 102% in the assay with OVCAR-3 ovarian; 112% with HS 578T breast; 102% in the assay with NCI/ADR-RES ovarian; 104% with T-47D breast; 113% in the assay with BT-549 breast. Also, the growth is 99.1% with MDA-MB-435 melanoma; 97.9% in the assay on SW-620 colon; 95.7% with MCF7 breast; 108% in the assay on HCT-116 colon; 106% with HCC-2998 colon; 100% in the assay on KM12 colon.

Turning to `CCc1c2c(nc3ccc(OCc4ccc(B(O)O)cc4)cc13)-c1cc3c(c(=O)n1C2)COC(=O)[C@]3(O)CC`, the growth in the assay on SR leukemia is -2.77% (active); in the assay on RPMI-8226 leukemia, 6.35% (active); with OVCAR-8 ovarian, 6.94% (active); in the assay with OVCAR-5 ovarian it was 11.5%; with OVCAR-4 ovarian, 24.2%; in the assay on SK-OV-3 ovarian it was -4.91% (active). Moreover, the growth is 17.6% in the assay on IGROV1 ovarian; 6.75% (active) with OVCAR-3 ovarian; 36.7% with HS 578T breast; -0.104% (active) with NCI/ADR-RES ovarian; -1.27% (active) with T-47D breast; -3.67% (active) with BT-549 breast. Further, the growth is 6.63% (active) in the assay with MDA-MB-435 melanoma; 13.8% with SW-620 colon; 1.65% (active) in the assay on MCF7 breast; 4.57% (active) in the assay with HCT-116 colon; 19.2% in the assay on HCC-2998 colon; 1.86% (active) with KM12 colon.

With `CCOC(=O)CSc1nc2ccccc2c(=O)n1Cc1ccc(S(N)(=O)=O)cc1`, the growth is 99.6% in the assay on SR leukemia; 98.2% in the assay with RPMI-8226 leukemia; 101% in the assay on OVCAR-8 ovarian; 97.5% in the assay with OVCAR-5 ovarian; 116% in the assay with OVCAR-4 ovarian; 107% with SK-OV-3 ovarian. Moreover, the growth was 105% in the assay on IGROV1 ovarian; 112% with OVCAR-3 ovarian; 97.9% in the assay with HS 578T breast; 104% in the assay on NCI/ADR-RES ovarian; 102% with T-47D breast; 105% with BT-549 breast. Further, the growth is 102% in the assay with MDA-MB-435 melanoma; 98.6% in the assay on SW-620 colon; 96.7% with MCF7 breast; 102% in the assay with HCT-116 colon; 109% in the assay on HCC-2998 colon; 104% in the assay with KM12 colon.

For `OCc1cnccc1NCCCCOc1ccc(Oc2ccccc2)cc1`, the growth with SR leukemia was 31.7%; in the assay on RPMI-8226 leukemia, 24.7%; in the assay on OVCAR-8 ovarian, 65.1%; in the assay with OVCAR-5 ovarian, 84.1%; in the assay with OVCAR-4 ovarian it was 63.2%; in the assay on SK-OV-3 ovarian, 87.2%. Also, the growth with IGROV1 ovarian is 72.7%; in the assay with OVCAR-3 ovarian, 66.6%; in the assay on HS 578T breast it was 59.6%; in the assay on NCI/ADR-RES ovarian, 65.8%; with T-47D breast, 35.4%; in the assay with BT-549 breast it was 62.6%. The growth in the assay with MDA-MB-435 melanoma is 59.9%; in the assay with SW-620 colon it was 49.2%; with MCF7 breast, 33.2%; with HCT-116 colon, 31.3%; with HCC-2998 colon it was 89.6%; with KM12 colon, 64.8%.

Regarding `C=C1C(=O)O[C@H]2[C@H]1CC/C(COC(=O)NCCc1c[nH]c3ccc(OC)cc13)=C\CC[C@@]1(C)O[C@@H]21`, the growth in the assay with SR leukemia was 11.6%; with RPMI-8226 leukemia, -18.4% (active); in the assay with OVCAR-8 ovarian, 20.4%; with OVCAR-5 ovarian, 51.8%; in the assay on OVCAR-4 ovarian, -13.1% (active); with SK-OV-3 ovarian, 118%. The growth with IGROV1 ovarian was -5.2% (active); with OVCAR-3 ovarian, -74.3% (active); in the assay with HS 578T breast it was 79.9%; with NCI/ADR-RES ovarian, 83.5%; in the assay on T-47D breast it was -35.3% (active); in the assay on BT-549 breast, -22.1% (active). Further, the growth was 14.7% in the assay on MDA-MB-435 melanoma; -56.2% (active) in the assay with SW-620 colon; 26.9% in the assay on MCF7 breast; -82.5% (active) with HCT-116 colon; 75.1% with HCC-2998 colon; 63.1% in the assay on KM12 colon.

In the case of `COc1ccc(/C=C2\Oc3cc(OCCCN4CCCCC4)ccc3C2=O)cc1OC`, the growth with SR leukemia was -18.7% (active); in the assay on RPMI-8226 leukemia it was 90.6%; in the assay on OVCAR-8 ovarian, 94.4%; in the assay with OVCAR-5 ovarian, 95.2%; in the assay with OVCAR-4 ovarian, 89.4%; in the assay on SK-OV-3 ovarian it was 113%. Further, the growth was 93.9% in the assay with IGROV1 ovarian; 93% in the assay on OVCAR-3 ovarian; 92% in the assay on HS 578T breast; 97.1% in the assay with NCI/ADR-RES ovarian; 97.8% in the assay with T-47D breast; 83.9% with BT-549 breast. Also, the growth with MDA-MB-435 melanoma was 100%; in the assay on SW-620 colon it was 85%; in the assay with MCF7 breast, 85.9%; in the assay on HCT-116 colon, 76%; in the assay with HCC-2998 colon, 108%; in the assay on KM12 colon, 93.6%.

Turning to `CCCCCCCCCCCCCCCC[N+]1(C)CCN(SN2CC[N+](C)(CCCCCCCCCCCCCCCC)CC2)CC1`, the growth with SR leukemia is 26.8%; in the assay on RPMI-8226 leukemia, 26.3%; in the assay with OVCAR-8 ovarian it was 67.2%; in the assay with OVCAR-5 ovarian, 50%; with OVCAR-4 ovarian, 74.6%; with SK-OV-3 ovarian, 124%. The growth with IGROV1 ovarian is -18.9% (active); with OVCAR-3 ovarian, 59.7%; with HS 578T breast, 88.2%; in the assay on NCI/ADR-RES ovarian it was 96.3%; in the assay with T-47D breast, 102%; in the assay with BT-549 breast, 87.7%. Besides, the growth in the assay on MDA-MB-435 melanoma was 95.7%; in the assay on SW-620 colon, 57.7%; in the assay on MCF7 breast it was 76.9%; in the assay on HCT-116 colon it was 31.6%; in the assay on HCC-2998 colon, 70%; in the assay on KM12 colon, 78.2%.

Take `CNCCOc1nc2c3cnccc3cc(-c3cc(OC)c(OC)c(OC)c3)c2c2ccncc12`: the growth is -18.2% (active) in the assay with SR leukemia; -32% (active) with RPMI-8226 leukemia; -37.3% (active) in the assay with OVCAR-8 ovarian; -9.07% (active) in the assay with OVCAR-5 ovarian; -2.03% (active) with OVCAR-4 ovarian; -33.9% (active) in the assay on SK-OV-3 ovarian. Moreover, the growth in the assay on IGROV1 ovarian is -16.3% (active); with OVCAR-3 ovarian, 1.62% (active); in the assay on HS 578T breast, -25.7% (active); with NCI/ADR-RES ovarian, -27.9% (active); with T-47D breast it was -12.4% (active); in the assay on BT-549 breast, -45.5% (active). For the same compound, the growth with MDA-MB-435 melanoma is -90.1% (active); in the assay with SW-620 colon, 3.63% (active); in the assay with MCF7 breast, -0.459% (active); in the assay on HCT-116 colon, -89.9% (active); in the assay with HCC-2998 colon, -77% (active); in the assay with KM12 colon, 5.03% (active).

With `CCOC(=O)C1=C(CCl)NC(=O)NC1c1ccc2c(c1)OCO2` (configuration not stated), the growth in the assay on SR leukemia was 28%; in the assay on RPMI-8226 leukemia it was 15.3%; in the assay on OVCAR-8 ovarian, 45.7%; with OVCAR-5 ovarian, 24.6%; in the assay on OVCAR-4 ovarian, 32.5%; with SK-OV-3 ovarian, 81.8%. The growth in the assay on IGROV1 ovarian was 37.2%; in the assay with OVCAR-3 ovarian, 24.8%; in the assay with HS 578T breast it was 71.9%; in the assay with NCI/ADR-RES ovarian, 58.6%; in the assay with T-47D breast it was 31.3%; in the assay on BT-549 breast, 32.4%. The growth in the assay with MDA-MB-435 melanoma was 35.7%; in the assay with SW-620 colon, 26.7%; in the assay on MCF7 breast it was 9.21% (active); in the assay on HCT-116 colon, 8.65% (active); in the assay with HCC-2998 colon it was 83.1%; in the assay on KM12 colon, 84.3%.
